Compound activity as filed in PubChem.
FBPA coupling cs = qHTS Assay for Inhibitors of Fructose-1,6-bisphosphate Aldolase from Giardia Lamblia: Coupling assay counterscreen. hit rate 0.67% among 290,000. coupling enzyme system counterscreen, AmpLite Red fluorescence. AID 2472, 2010. activity change, negative = inhibition, % at 58.2 µM, hits read low; in the data active = activity change below about -30%
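Coupling enzymes only (glyceraldehyde-3-phosphate) + compound, at 57.5 uM final, 10 min RT; add substrate/coupling/AmpLite Red mix, 20 min RT; fluorescence ex 525/em 598 nm. Actives flag coupling-system interference.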
Giardia kill = Small Molecules that selectively kill Giardia lamblia: qHTS; Giardia lamblia trophozoite viability; activity change, % at 7.66 µM, hits read low; hit rate 0.15% among 340,000; AID 540267, 2011; in the data active = activity change below about -80%; inconclusive = between about -30% and that limit;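 note: parasites exposed to compound for two days anaerobically before the ATP read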
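Killing of trophozoites was scored by loss of ATP luminescence after a 48 hrs anaerobic exposure to compounds at 37 deg C, using 100 cells per well.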
ELG1 DNA repair = qHTS screen for small molecules that inhibit ELG1-dependent DNA repair in human embryonic kidney (HEK293T) cells expressing luciferase-tagged ELG1; HEK293T ELG1-luciferase reporter, luminescence, 16 h; DNA damage induced by 5-fluorouridine; Potency, µM (doses to about 46.1 µM), hits mostly inhibitors; hit rate 2.3% among 330,000; note: nearly all actives have a fitted effect of over 55% in size
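Overnight (16 hr) co-exposure of 2,000 cells/well to 5-fluorouridine and compound at 37 °C preceded detection. Luciferase was quantified via ONE-Glo luminescence; loss of signal denotes inhibition.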
Sfp inh = qHTS Assay for Inhibitors of Bacillus subtilis Sfp phosphopantetheinyl transferase (PPTase) | Biochemical Sfp PPTase activity, qHTS | Potency, µM, actives largely listed as inhibitors | hit rate 3.5% among 310,000 | AID 1490, 2009;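 note: the enzyme is Sfp with the accession as filed and its product quenches rhodamine fluorescence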
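Step 1, compound plus 15 nM Sfp-PPTase, 15 min, room temperature. Step 2, add rhodamine-CoA (5 uM) and BHQ-2-YbbR (12.5 uM). Step 3, read 525/598 nm fluorescence at 0 and 30 min.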
Hits are given with their value; . = inactive; ? = inconclusive; / = no result given. Hits are enriched below; roughly 5.5% of the tested compounds scored in any of these assays. Unless noted, calls come from the whole dose curve; as a rule, active = well fitted curve in the direction sought with a large enough effect; inconclusive = small, poorly fitted or top-dose-only effect, or another doubt; inactive = no such curve, though single readings can be large; an effect the other way counts as inactive or inconclusive.

SMILES	FBPA coupling cs	Giardia kill	ELG1 DNA repair	Sfp inh
C=C(C)COc1ccc2c(CC)cc(=O)oc2c1	.	.	.	56µM
N/C(=N\OC(=O)c1cc(-c2ccccc2)nc2ccccc12)c1ccccn1	.	.	18µM	.
O=C(/C=C/c1ccco1)NC(=S)Nc1ccc(C(=O)O)cc1	.	.	?	56µM
O=C(NCc1ccccn1)C(=O)NCC1OCCN1S(=O)(=O)c1ccc([N+](=O)[O-])cc1 (stereo not given)	.	.	.	.
Cc1cc(C)nc(SCNC(=O)c2ccc(F)cc2)n1	.	.	.	50µM
CCCc1ccc(C(=O)CCC(=O)NNC(=O)c2ccncc2)cc1	/	?	.	.
CN(CC(=O)Nc1ccc(Cl)c(C(F)(F)F)c1)C(=O)c1cccs1	/	.	.	/
S=c1[nH]c(-c2ccccc2)cs1	.	.	?	79µM
COc1ccccc1N1CCN(C(=O)CCNS(=O)(=O)c2cc(Br)cnc2N)CC1	/	.	.	.
CC1(C)OC(=O)C=C[C@]2(C)[C@H]3CC[C@@]4(C)[C@H](C(=O)O)OC(=O)[C@H]5O[C@]54[C@]3(C)C(=O)C[C@@H]12	/	.	.	/
O=C(Cc1cnn(-c2ccccc2)c1)c1ccc(O)c(O)c1O	.	.	?	32µM
Cc1cccc(NC2=C(NCCO)C(=O)c3ccccc3C2=O)c1	-35.4	.	.	.
O=C(c1ccccc1Cl)N(C(=O)c1ccccc1Cl)c1nccc(-c2cccs2)n1	-42	.	.	.
O=C(NN1C(=O)/C(=C/c2cc([N+](=O)[O-])ccc2O)SC1=S)c1ccccc1O	/	/	.	/
O=C(NC(=S)Nc1ccc2ncccc2c1)c1ccccc1	.	.	?	50µM
Cc1onc(-c2ccccc2Cl)c1C(=O)Nc1ccc(-c2cn3cccnc3n2)cc1	.	.	13µM	.
Cc1cccc(C)c1OCC(=O)Nc1cccc(NC(=O)c2ccco2)c1	.	.	18µM	.
Cc1ccc(C(=O)Nc2cccc(C(=O)O)c2)cc1S(=O)(=O)N1CCOCC1	.	.	?	.
Cc1sc(NCc2ccccc2)nc1-c1ccccc1	/	.	/	/
COc1ccc(C(=O)NN2C(=O)C3C4C=CC(O4)C3C2=O)cc1 (stereo not given)	.	.	.	22µM
CCOC(=O)CSc1nnc(-c2ccc(S(=O)(=O)N3CCOCC3)cc2)n1-c1ccccc1	.	.	.	.
CC(C)Cn1c(N)c(C(=O)COC(=O)c2ccc(O)cc2)c(=O)n(C)c1=O	.	.	?	.
CCOC(=O)c1c(-c2ccc(Cl)cc2)csc1NC(=O)CNCc1ccco1	.	.	.	50µM
Cc1ccc(CNC(=O)c2cn(C3CCCC3)c(=O)c3c2c2ccccc2n3C)o1	.	/	/	1.4µM
CCOC(=O)C1=CNS(=O)(=O)NC1c1ccc(OC(C)=O)cc1 (stereo not given)	/	.	.	/
SMILES	FBPA coupling cs	Giardia kill	ELG1 DNA repair	Sfp inh
Cc1ccccc1-c1cc2nc(-c3ccc([N+](=O)[O-])cc3)cc(=O)n2[nH]1	.	.	.	.
CC1CCc2nc(NC(=O)CN3CCN(Cc4ccc5c(c4)OCO5)CC3)sc2C1 (stereo not given)	.	.	12µM	.
CCOC(=O)c1c(NC(=O)Cc2cccs2)sc2c1CCCC2	.	.	.	32µM
COC(=O)[C@@H]1CC[C@H](C)[C@@H](c2ccc(C)cc2)N1C(=O)c1ccc(/C=N\O[C@@H](C)CN2CCCCc3nc(C)c(C)cc32)cc1	.	/	/	.
CC(NCc1ccc(OCC(N)=O)cc1)C12CC3CC(CC(C3)C1)C2 (stereo not given)	.	.	.	.
Cc1ccc(OCCN2CCN(CC(O)Cn3c4ccccc4c4ccccc43)CC2)cc1 (stereo not given)	.	/	.	45µM
CCOC(=O)CN1C(=O)C(C)(C)Oc2ccc(C(=O)Nc3ccccc3OC)cc21	.	.	18µM	.
NC(=O)C[C@H](N)c1cn([C@@H](CC(N)=O)C(=O)N2CCNCC2)nn1	/	.	?	/
CC1Cc2ccccc2N1C(=O)COC(=O)c1ccc([N+](=O)[O-])o1 (stereo not given)	/	.	.	/
O=C(c1cccc(F)c1)N1CCC2(CCCN(c3ccccn3)C2)CC1	.	/	/	.
COc1ccc(CNc2cc(-c3ccccc3OC)ncn2)c(OC)c1	.	/	/	89µM
N#Cc1c(-c2ccco2)c2c([nH]c1=S)CCCC2	.	.	.	4.5µM
CCOc1cc(CNc2ccc3cn[nH]c3c2)ccc1OC	-55	.	?	.
C=CCn1c(SCC(=O)NCCCC(=O)OCC)nc2scc(-c3ccco3)c2c1=O	.	.	?	18µM
CCC(C)NC(=O)c1cn(CC)c2cc(N3CCN(C(=O)c4ccco4)CC3)c(F)cc2c1=O (stereo not given)	/	.	21µM	.
O=C(CCNS(=O)(=O)c1ccccc1)OCC(=O)c1ccc[nH]1	/	.	.	/
O=C1CCCC/C=C\C[C@H](CC(=O)N(CCO)Cc2ccccc2)C(=O)NCCO1	/	.	.	/
CCn1c(C(=O)N2CCCC(C(=O)NCCCc3ccccc3)C2)cc2sccc21 (stereo not given)	.	.	20.6µM	.
Cc1c(C(=O)N2CCN(c3ccc([N+](=O)[O-])cc3)CC2)oc2ccccc12	/	.	11µM	/
O=C(NC1CCCCCC1)c1ccccc1-c1ccccc1	.	.	.	.
CC(CCc1ccc(O)cc1)NCc1ccc(Br)cc1 (stereo not given)	.	.	.	.
CC(=O)NCCC(=O)Nc1cc(S(=O)(=O)N2CCCCC2)ccc1N1CCCCC1	/	.	.	/
COc1ccc(-n2nc(C(=O)NCC(=O)Nc3ccccn3)c3ccccc3c2=O)cc1Cl	.	.	?	?
CCn1c(N)c(C(=O)NCc2ccc3c(c2)OCO3)sc1=S	.	.	.	45µM
Cc1ccc(-c2csc3nc(C)n(N)c(=O)c23)cc1	.	.	.	.
SMILES	FBPA coupling cs	Giardia kill	ELG1 DNA repair	Sfp inh
O=C(/C=C/c1ccco1)N(c1ccccn1)c1ccccn1	.	.	.	39.8µM
CC(NC(=O)/C(C#N)=C/c1ccco1)c1ccccc1 (stereo not given)	.	.	.	50µM
COc1ccc(-c2sc3ccccc3c2C#CC2(O)CCCCC2)cc1	.	.	.	.
C=CCn1cc(C(=O)NCCOC)c(=O)c2cc(S(=O)(=O)N3CCCCCC3)ccc21	.	.	?	.
CCCC[C@H](CC)CN=C(N)NC(N)=NCCCCCCN=C(N)NC(N)=NC[C@@H](CC)CCCC	.	/	/	8.9µM
CC(C)C(C)(C#N)NC(=O)CSc1nc2scc(-c3ccco3)c2c(=O)n1-c1ccccc1 (stereo not given)	.	.	?	7.9µM
Cc1ccc(N2CCN(C(=O)c3cn(CC4CCCCC4)nn3)C(C)C2)cc1 (stereo not given)	/	.	/	/
CCN(CC)CCN1C(=O)/C(=C\c2ccc(Cl)c([N+](=O)[O-])c2)SC1=Nc1ccc(OC)cc1	.	.	?	44.7µM
